According to PubChem BioAssay (Tox21):
Records with an inconclusive call do not appear. Activity calls are given as the source filed them. Unless noted, the call rests on the fitted dose curve; in most records, active means well fitted curve in the direction sought with a large enough effect in the repeat runs; inconclusive means weak or mixed curves; inactive means no such curve, though single readings can be large; an effect the other way counts as inactive or inconclusive.

Experiments:
[1] = target: Estrogen receptor beta (Homo sapiens) (UniProt Q92731); test: qHTS assay to identify small molecule agonists of the estrogen receptor beta (ER-beta) signaling pathway (AID 1259377; active means well fitted activation curve with a large enough effect in the signal ratio in the repeat runs, not every such curve was filed as active; the % refers to the signal ratio)
Method in brief: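 HEK293T ER-beta-UAS-bla; 2% charcoal-stripped FBS; cells pre-incubated 6 hr, compound 16 hr, 37C/5% CO2; LiveBLAzer B/G FRET substrate 2 h RT; fluorescence intensity read.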

[2] = target: Estrogen receptor beta (Homo sapiens) (UniProt Q92731); test: qHTS assay to identify small molecule antagonists of the estrogen receptor beta (ER-beta) signaling pathway (AID 1259378; active means well fitted inhibition curve with a large enough effect in the signal ratio in the repeat runs, not every such curve was filed as active; the % refers to the signal ratio; further: potency means the concentration at half of the fitted maximal effect)
Method in brief: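 Antagonist mode: compounds added to beta-lactamase reporter HEK293T ER-beta-UAS cells stimulated with E2 (1nM final), 16 hr at 37C. LiveBLAzer B/G FRET substrate, 2 hours room temperature, fluorescence read-out.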

[3] = qHTS assay to identify small molecule agonists of the androgen receptor (AR) signaling pathway in the presence of an antagonist - cell viability counter screen (AID 1259379); further: nearly all actives have a fitted effect of over 25% in size; further: potency means the concentration at half of the fitted maximal effect
Method in brief: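 Cells: MDA-kb2 (MMTV-luc, AR and GR elements), 3,000/well, 5 hr settle. Added: nilutamide 3.0uM final, then compounds (15 conc.). Incubation: 16 hr, 37C, no CO2. Read-out: CellTiter-Fluor, 1 hr, fluorescence.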

[4] = qHTS assay to identify small molecule agonists of the estrogen receptor beta (ER-beta) signaling pathway - cell viability counter screen (AID 1259380); further: nearly all actives have a fitted effect of over 30% in size; further: potency means the concentration at half of the fitted maximal effect
Method in brief: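 HEK293T ER-beta-UAS-bla; 2% CS-FBS; 6 hr pre-plate, 16 hr cpd at 37C/5% CO2; LiveBLAzer read first, then CellTiter-Glo 30 min RT, luminescence.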

[5] = qHTS assay to identify small molecule antagonists of the estrogen receptor beta (ER-beta) signaling pathway - cell viability counter screen (AID 1259382); further: nearly all actives have a fitted effect of over 55% in size; further: potency means the concentration at half of the fitted maximal effect
Method in brief: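 Cells: ER-beta-UAS-bla HEK293T, 2,000/well, 2% CS-FBS, 6 hr settle. Cpd + E2 (1nM final), 16 hr, 37C/5% CO2. Bla FRET substrate 2 hr RT, then CellTiter-Glo 30 min RT, luminescence.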

[6] = target: Estrogen receptor (Homo sapiens) (UniProt P03372); test: qHTS assay to identify small molecule agonists of the estrogen receptor alpha (ER-alpha) signaling pathway in the presence of an antagonist (AID 1259383; calls by dose curve; further: top concentration of the series differs between compounds; nearly all actives have a fitted effect of over 15% in size)
Method in brief: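 VM7Luc4E2, endog. ER-alpha + 4×ERE-luc; charcoal-stripped FBS, phenol red-free, 5 d; 24hr plating; +10.0nM ICI-182,780 (final); cpds 15 conc, 22hr, 37C/5% CO2; ONE-Glo luminescence.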

[7] = qHTS assay to identify small molecule agonists or antagonists of the thyroid stimulating hormone receptor (TSHR) signaling pathway - wild type cell line counter screen (AID 1259384; calls by dose curve)
Method in brief: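 Counter screen in untransfected Hek293: compounds (15-point titration, triplicate) plus phosphodiesterase inhibitor Ro20-1724 added after 18 h plating; 30 min RT. Intracellular cAMP via competitive d2/cryptate immunoassay, 1 h incubation.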

[8] = target: Thyrotropin receptor (Homo sapiens) (UniProt P16473); test: qHTS assay to identify small molecule antagonists of the thyroid stimulating hormone receptor (TSHR) signaling pathway (AID 1259385; calls by dose curve; further: nearly all actives have a fitted effect of over 20% in size)
Method in brief: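 Antagonist mode: compound-treated TSHR-expressing HEK293 cells were stimulated with 1.5 ng/mL TSH (final) in presence of Ro20-1724 for 30 min at RT. HTRF cAMP detection after 1 h; each compound tested at 15 concentrations, triplicate.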

[9] = qHTS assay to identify small molecule agonists of the estrogen receptor alpha (ER-alpha) signaling pathway in the presence of an antagonist - cell viability counter screen (AID 1259386);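 further: cells exposed to compounds for 22 h at 37 °C before the viability read; nearly all actives have a fitted effect of over 30% in size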; further: potency means the concentration at half of the fitted maximal effect
Method in brief: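 VM7Luc4E2, stripped-serum pre-culture 5 d; 24hr plating; +ICI-182,780 10.0nM final; cpds 15 conc, 22hr, 37C/5% CO2; CellTiter-Fluor added at 21hr, fluorescence 1hr later.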

[10] = target: Progesterone receptor (Homo sapiens) (UniProt P06401); test: qHTS assay to identify small molecule antagonists of the progesterone receptor (PR) signaling pathway (AID 1346795; active means well fitted inhibition curve with a large enough effect in the signal ratio in the repeat runs, not every such curve was filed as active; the % refers to the signal ratio; further: potency means the concentration at half of the fitted maximal effect)
Method in brief: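 Read-out is fluorescence from the LiveBLAzer B/G FRET substrate, cleaved by a UAS-controlled beta-lactamase in PR-UAS-bla HEK293T cells after 16 hr exposure to compound plus 1 nM promegestone (final), followed by 2 hr at room temperature.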

[11] = qHTS assay to identify small molecule antagonists of the progesterone receptor (PR) signaling pathway - cell viability counter screen (AID 1346798); further: nearly all actives have a fitted effect of over 50% in size; further: potency means the concentration at half of the fitted maximal effect
Method in brief: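 HEK293T PR-UAS-bla, 2% charcoal-stripped FBS; 4 hr pre-plate; cpd + R5020, 16 h 37C; LiveBLAzer read first; then CellTiter-Glo 30 min RT, luminescence.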

[12] = qHTS assay to identify small molecule antagonists of the TGF-beta/Smad signaling pathway - cell viability counter screen (AID 1346824); further: nearly all actives have a fitted effect of over 50% in size
Method in brief: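 Cytotoxicity counter-screen run in the same wells as the beta-lactamase Smad reporter read: CellTiter-Glo luminescence after 30 min at room temperature. HEK 293T SBE-bla cells had 5 hr compound exposure at 37 C with TGF-beta1 (0.25 ng/mL stock).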

[13] = qHTS assay to identify small molecule agonists of the TGF-beta/Smad signaling pathway - cell viability counter screen (AID 1346829); further: top concentration of the series differs between compounds; nearly all actives have a fitted effect of over 45% in size
Method in brief: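 In parallel with the Smad reporter read, viability of HEK 293T cells stably carrying SBE-bla is quantified by ATP luminescence following 5 hr compound treatment.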

[14] = qHTS assay to identify small molecule agonists of the TGF-beta/Smad signaling pathway (AID 1346859; active means well fitted activation curve with a large enough effect in the signal ratio in the repeat runs, not every such curve was filed as active; the % refers to the signal ratio; further: series mostly up to about 77 µM)
Method in brief: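 SBE-bla HEK 293T, 4,000 cells/well, plated o/n; cpd in DMSO, 5 hr, 37 C/5% CO2; B/G FRET substrate 2 hr RT; ex 405, em 460/530 nm.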

[15] = Human pregnane X receptor (PXR) small molecule agonists, qHTS cell viability counter screen (AID 1346977); further: nearly all actives have a fitted effect of over 50% in size; further: potency means the concentration at half of the fitted maximal effect
Method in brief: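 PXR-Luc HepG2, 2,000 cells/well, 5% charcoal-stripped FBS; 5hr settle; cpd 24hr, 37C/5% CO2; CellTiter-Fluor at 23hr, read 1hr later (fluorescence).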

[16] = target: Progesterone receptor (Homo sapiens) (UniProt P06401); test: qHTS assay to identify small molecule agonists of the progesterone receptor (PR) signaling pathway (AID 1346784; calls by dose curve; further: nearly all actives have a fitted effect of over 30% in size)
Method in brief: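 Beta-lactamase reporter read-out: after 16 hr compound treatment at 37C and a further 2 hr at room temperature with LiveBLAzer B/G FRET substrate, fluorescence was measured in PR-UAS-bla HEK 293T cells grown in 2% charcoal-stripped serum.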

[17] = qHTS assay to identify small molecule agonists of the progesterone receptor (PR) signaling pathway - cell viability counter screen (AID 1346799; calls by dose curve; further: nearly all actives have a fitted effect of over 45% in size; further: potency means the concentration at half of the fitted maximal effect)
Method in brief: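 Luminescence from CellTiter-Glo, added after the beta-lactamase FRET read in the same wells, gave cytotoxicity in PR-UAS-bla HEK293T cells treated with compounds for 16 hr at 37C.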

[18] = target: Thyrotropin-releasing hormone receptor (Homo sapiens) (UniProt P34981); test: qHTS assay to identify small molecule antagonists of the thyrotropin-releasing hormone receptor (TRHR) signaling pathway (AID 1346877; active means well fitted inhibition curve with a large enough effect in the repeat runs, not every such curve was filed as active; further: series mostly up to about 51 µM)
Method in brief: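 Intracellular calcium fluorescence, read kinetically every second over 3 min, reports TRH-evoked signalling in HEK293 cells carrying TRHR. Test compounds were added 5 min ahead of a 1 nM TRH challenge.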

[19] = target: Thyrotropin-releasing hormone receptor (Homo sapiens) (UniProt P34981); test: qHTS assay to identify small molecule agonists of the thyrotropin-releasing hormone receptor (TRHR) signaling pathway (AID 1346891; calls by dose curve; further: series mostly up to about 58 µM)
Method in brief: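 Intracellular calcium rise, read as fluorescence every second for 3 min, served as the agonist signal in dye-loaded HEK293 cells expressing TRHR; each compound ran at 15 concentrations in triplicate.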

Measured: Potency

Sequence of Estrogen receptor (Homo sapiens) (P03372 whole entry, looked up): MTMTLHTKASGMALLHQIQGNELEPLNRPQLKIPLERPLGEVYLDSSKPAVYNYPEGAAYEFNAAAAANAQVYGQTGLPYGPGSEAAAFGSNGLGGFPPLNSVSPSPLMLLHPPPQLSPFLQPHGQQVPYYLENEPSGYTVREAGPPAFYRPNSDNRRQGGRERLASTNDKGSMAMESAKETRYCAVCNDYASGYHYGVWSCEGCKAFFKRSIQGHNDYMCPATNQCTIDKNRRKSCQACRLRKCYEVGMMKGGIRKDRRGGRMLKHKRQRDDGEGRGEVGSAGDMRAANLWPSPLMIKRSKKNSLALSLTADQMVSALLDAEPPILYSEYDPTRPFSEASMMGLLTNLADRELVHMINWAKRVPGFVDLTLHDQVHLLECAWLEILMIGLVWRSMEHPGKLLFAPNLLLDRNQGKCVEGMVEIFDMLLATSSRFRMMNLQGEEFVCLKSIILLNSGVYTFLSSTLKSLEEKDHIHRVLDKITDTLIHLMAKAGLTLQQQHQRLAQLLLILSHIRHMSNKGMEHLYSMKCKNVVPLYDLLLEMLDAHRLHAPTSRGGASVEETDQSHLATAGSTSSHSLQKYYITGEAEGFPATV
Sequence of Thyrotropin receptor (Homo sapiens) (P16473 whole entry, looked up): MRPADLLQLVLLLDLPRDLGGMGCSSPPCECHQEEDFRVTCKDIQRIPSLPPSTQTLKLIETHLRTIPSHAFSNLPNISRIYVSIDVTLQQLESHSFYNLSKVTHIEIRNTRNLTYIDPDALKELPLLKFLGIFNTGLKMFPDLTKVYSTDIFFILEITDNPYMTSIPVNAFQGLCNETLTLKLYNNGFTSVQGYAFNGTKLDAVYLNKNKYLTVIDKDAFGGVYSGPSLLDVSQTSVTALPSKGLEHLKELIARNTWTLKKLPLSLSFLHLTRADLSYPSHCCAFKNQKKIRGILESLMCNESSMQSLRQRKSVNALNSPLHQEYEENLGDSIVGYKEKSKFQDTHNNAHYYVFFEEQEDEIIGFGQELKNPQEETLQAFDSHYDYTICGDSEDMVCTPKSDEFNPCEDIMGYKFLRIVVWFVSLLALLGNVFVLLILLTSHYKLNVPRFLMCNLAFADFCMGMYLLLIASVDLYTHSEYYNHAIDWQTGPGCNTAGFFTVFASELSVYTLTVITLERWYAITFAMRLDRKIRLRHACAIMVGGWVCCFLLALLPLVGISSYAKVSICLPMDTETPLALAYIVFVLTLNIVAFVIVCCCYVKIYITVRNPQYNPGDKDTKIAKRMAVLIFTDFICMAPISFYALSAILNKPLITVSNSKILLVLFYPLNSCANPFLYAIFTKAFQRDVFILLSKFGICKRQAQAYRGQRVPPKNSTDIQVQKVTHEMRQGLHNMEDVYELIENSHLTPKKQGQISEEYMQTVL
Sequence of Progesterone receptor (Homo sapiens) (P06401 whole entry, looked up): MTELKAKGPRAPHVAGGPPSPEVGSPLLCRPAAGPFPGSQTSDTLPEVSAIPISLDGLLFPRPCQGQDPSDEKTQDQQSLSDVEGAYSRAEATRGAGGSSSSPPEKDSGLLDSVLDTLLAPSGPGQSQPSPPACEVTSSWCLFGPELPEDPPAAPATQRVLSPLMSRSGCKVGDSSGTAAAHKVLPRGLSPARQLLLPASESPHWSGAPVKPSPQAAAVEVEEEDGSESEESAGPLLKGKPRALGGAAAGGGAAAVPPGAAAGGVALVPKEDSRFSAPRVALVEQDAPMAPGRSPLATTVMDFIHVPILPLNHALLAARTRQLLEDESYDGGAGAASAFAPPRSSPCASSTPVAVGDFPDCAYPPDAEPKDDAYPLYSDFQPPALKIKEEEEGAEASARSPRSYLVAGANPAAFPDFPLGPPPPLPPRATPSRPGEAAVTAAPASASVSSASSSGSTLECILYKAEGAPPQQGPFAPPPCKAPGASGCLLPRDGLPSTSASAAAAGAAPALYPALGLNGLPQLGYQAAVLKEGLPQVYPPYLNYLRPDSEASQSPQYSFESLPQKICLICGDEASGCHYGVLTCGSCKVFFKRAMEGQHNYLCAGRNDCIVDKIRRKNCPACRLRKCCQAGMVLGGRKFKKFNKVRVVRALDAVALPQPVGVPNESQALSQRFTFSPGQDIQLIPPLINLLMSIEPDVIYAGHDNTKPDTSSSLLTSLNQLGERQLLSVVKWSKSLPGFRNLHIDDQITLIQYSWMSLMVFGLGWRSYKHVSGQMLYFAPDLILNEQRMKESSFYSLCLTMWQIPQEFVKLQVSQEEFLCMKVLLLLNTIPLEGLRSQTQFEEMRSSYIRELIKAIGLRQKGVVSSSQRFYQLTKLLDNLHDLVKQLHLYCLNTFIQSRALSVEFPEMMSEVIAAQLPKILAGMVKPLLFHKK
Sequence of Thyrotropin-releasing hormone receptor (Homo sapiens) (P34981 whole entry, looked up): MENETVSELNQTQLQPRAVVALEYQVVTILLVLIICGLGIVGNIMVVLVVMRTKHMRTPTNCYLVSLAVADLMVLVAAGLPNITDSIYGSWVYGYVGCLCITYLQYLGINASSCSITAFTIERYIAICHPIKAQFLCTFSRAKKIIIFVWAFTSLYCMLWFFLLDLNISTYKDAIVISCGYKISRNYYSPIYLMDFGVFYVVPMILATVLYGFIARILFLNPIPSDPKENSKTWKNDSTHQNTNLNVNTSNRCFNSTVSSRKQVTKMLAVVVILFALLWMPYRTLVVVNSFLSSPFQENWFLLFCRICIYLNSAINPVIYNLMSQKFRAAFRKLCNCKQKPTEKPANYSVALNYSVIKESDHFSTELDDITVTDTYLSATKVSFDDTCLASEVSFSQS
Sequence of Estrogen receptor beta (Homo sapiens) (Q92731 whole entry, looked up): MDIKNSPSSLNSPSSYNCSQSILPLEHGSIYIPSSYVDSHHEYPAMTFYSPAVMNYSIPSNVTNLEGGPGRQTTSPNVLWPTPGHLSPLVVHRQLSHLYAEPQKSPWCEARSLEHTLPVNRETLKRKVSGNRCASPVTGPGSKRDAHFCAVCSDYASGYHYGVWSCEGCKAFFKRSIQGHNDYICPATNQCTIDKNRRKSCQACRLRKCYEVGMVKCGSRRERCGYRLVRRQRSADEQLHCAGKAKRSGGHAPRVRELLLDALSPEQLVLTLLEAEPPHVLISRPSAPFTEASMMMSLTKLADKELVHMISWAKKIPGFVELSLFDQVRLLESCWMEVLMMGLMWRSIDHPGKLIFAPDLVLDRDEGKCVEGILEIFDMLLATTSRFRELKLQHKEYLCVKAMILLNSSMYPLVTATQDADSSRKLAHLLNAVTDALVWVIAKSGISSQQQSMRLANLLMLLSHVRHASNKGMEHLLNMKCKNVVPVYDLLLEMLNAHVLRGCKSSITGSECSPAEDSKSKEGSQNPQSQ

CCCCNc1c(C(=O)OCC)c(C)nc2c1cnn2CC
active: [10] 26.6 µM
not listed: [16] | [17] | [18] | [19]
inactive: all other assays above

CCOCN(C(=O)CS(=O)(=O)O)c1c(C)cccc1CC
not listed: [6] | [9]
inactive: all other assays above

O=C(O)CCCCCCC(=O)O
not listed: [6] | [13]
inactive: all other assays above

Cc1cncc(C)c1
not listed: [13] | [16]
inactive: all other assays above

CCOCOCC
not listed: [11]
inactive: all other assays above

Cc1cnccn1
not listed: [7] | [8] | [11]
inactive: all other assays above

O=C1NC2CCCCN2C12CCN(CCCN1c3ccccc3CCc3ccc(Cl)cc31)CC2 (configuration not stated)
inactive: [1] | [7] | [16] | [18] | [19]
active: [2] 23.7 µM | [3] 26.6 µM | [4] 26.6 µM | [5] 26.6 µM | [9] 29.8 µM | [10] 26.6 µM | [11] 26.6 µM | [17] 23.7 µM | [15] 26.6 µM

CC(C)=CCCC(C)CCOC(=O)C(C)C (configuration not stated)
not listed: [9] | [13] | [15] | [17]
inactive: all other assays above

CCC(C)(C)c1cc(O)c(C(C)(C)CC)cc1O
active: [2] 48.6 µM | [3] 61.1 µM | [4] 61.1 µM
inactive: [1] | [5] | [6] | [7] | [10] | [12] | [13] | [19] | [15]

CC(C)=C1CC[C@@H](C)CC1=O
not listed: [15] | [16] | [18] | [19]
inactive: all other assays above

O=S(=O)(O)CCCN1CCOCC1
not listed: [11] | [12] | [15]
inactive: all other assays above

CCCCCCCC(C)=O
not listed: [6] | [12] | [18] | [19]
inactive: all other assays above

CCOB(OCC)OCC
not listed: [16] | [17] | [18] | [19]
inactive: all other assays above

CCCC(=O)OCC(COC(=O)CCC)OC(=O)CCC
not listed: [6]
inactive: all other assays above

Cn1cnc2ncnc(N)c21
not listed: [6] | [11] | [12] | [17]
inactive: all other assays above

CC(=O)c1ccccc1N
not listed: [3] | [12]
inactive: all other assays above
